M1 ag parental – M1 agonist counterscreen hit in parental CHO-K1 cells; Fluo-8 calcium fluorescence; scaled to maximal ATP response, vehicle zero; activation, % at 3 µM; 0.48% of 360,000 active; AID 602248; in the data active means activation above about 15%;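 further: untransfected CHO-K1 host cells lacking M1 receptor as counterscreen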
CHRM1 PAM – potentiates human M1 receptor response to acetylcholine. 0.088% of 360,000 active. P11229. CHO-K1 hM1, Fluo-8 calcium fluorescence, ACh EC20; 0% = ACh EC20, 100% = maximal ACh. AID 588819. activation, % at 3 µM; in the data active means activation above about 19%, passing the limit was not always enough
Target sequence (P11229 whole entry, looked up): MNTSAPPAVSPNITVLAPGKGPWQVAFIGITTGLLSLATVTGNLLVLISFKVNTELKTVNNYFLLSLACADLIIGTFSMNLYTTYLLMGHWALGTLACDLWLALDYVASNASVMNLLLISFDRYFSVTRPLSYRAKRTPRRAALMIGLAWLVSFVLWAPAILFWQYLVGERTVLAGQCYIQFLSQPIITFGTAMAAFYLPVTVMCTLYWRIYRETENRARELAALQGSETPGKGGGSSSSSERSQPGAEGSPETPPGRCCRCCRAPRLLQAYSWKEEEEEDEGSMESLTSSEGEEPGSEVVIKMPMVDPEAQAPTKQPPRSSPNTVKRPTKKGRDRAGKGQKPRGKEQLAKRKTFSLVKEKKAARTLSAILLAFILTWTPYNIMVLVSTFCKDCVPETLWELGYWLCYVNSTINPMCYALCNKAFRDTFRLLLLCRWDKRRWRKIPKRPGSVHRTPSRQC
CHRM1 agonist – agonists of human M1 muscarinic receptor; CHO-K1 hM1, Fluo-8 calcium fluorescence, agonist mode; 0% DMSO, 100% acetylcholine EC100; 0.33% of 360,000 active; activation, % at 3 µM; AID 588814; P11229;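 active means activation above the run's mean compound activation plus 3 SD, cut at about 16% in these data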;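 further: peak over basal fluorescence ratio within a 140 s kinetic read after compound addition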
M1 PAM parental – nonselective activator or artifact in parental CHO-K1 calcium assay; ATP EC20, Fluo-8 calcium fluorescence; 0% at ATP EC20, 100% at ATP max; activation, % at 3 µM; 0.02% of 360,000 active; AID 602247;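 active means activation above the run cutoff, the mean activation of all test compounds plus 3 SD, cut at about 40% in these data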;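 further: peak over basal fluorescence ratio in a 140 s read after ATP addition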
M1 antag – antagonists of human M1 muscarinic receptor; P11229; CHO-K1 hM1, Fluo-8 calcium fluorescence, ACh EC80 antagonist; inhibition, % at 3 µM; 1.3% of 360,000 active; AID 588852;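 active means percent inhibition above its own plate's cutoff, namely the mean of that plate's compound wells plus 3 SD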;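 further: peak over basal fluorescence ratio during 140 s after agonist addition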
CHO-K1 Ca antag – counter-screen for M1 antagonists: effect in parental CHO-K1 cells. inhibition, % at 3 µM. AID 602250. ATP-induced calcium, Fluo-8 fluorescence. 0.6% of 360,000 active;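 active means inhibition above a per-plate cutoff, the plate's mean sample inhibition plus 3 SD, cut at about 24% in these data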
Of the large screens only hits and unclear results are named; the others gave an inactive call. Hits are enriched below; roughly 2.3% of the tested compounds scored in any of these assays.

CN(CCCCCCCCC(=O)/C=N/O)Cc1ccccc1	M1 antag 68.7
CCO[C@H]1OC(C(=O)NCc2ccccc2)=C[C@@H](C2CC2)[C@@H]1CCCO	none
CC1(C)CC(=O)C2=C(C1)NC(SCC(=O)Nc1ccccc1)=C(C#N)C21CCCCC1	none
CCCNC(=O)c1cc(C2CCCCN2C(=O)c2ccccc2)on1 (stereo not given)	none
COc1ccc(-c2ccc(C(=O)NCc3ccncc3)c3occc23)c(C)c1	M1 antag 41.6, CHO-K1 Ca antag 41.8
O=c1cc(NS(=O)(=O)c2ccccc2)nc(SCc2c(Cl)cccc2Cl)[nH]1	none
COc1cc(/C=N/N2CCCCC2)cc([N+](=O)[O-])c1O	CHRM1 agonist 25
CCC1Sc2ccc(S(=O)(=O)Nc3ccc(OC)c(OC)c3)cc2NC1=O (stereo not given)	CHO-K1 Ca antag 33.6
O=c1oc(-c2ccccc2NS(=O)(=O)c2ccccc2)nc2ccccc12	CHO-K1 Ca antag 29.1
CNc1nc2c(c(=O)[nH]c(=O)n2C)n1CCCc1ccccc1	none
Cc1[nH]c2c(ccc3cccnc32)c1C	none
CCCC(=O)Nc1nnc(SCC(=O)NC2CC2)s1	none
c1ccc(CC2CCN(C3=Nc4cccc5cccc3c45)CC2)cc1	M1 antag 71.7
CC(C)[C@H](NC(=O)c1ccccc1)C(=O)OCC(=O)Nc1sccc1C(N)=O	none
OC(CCN1CCOCC1)(c1ccc(Cl)cc1)C1CCCCC1 (stereo not given)	M1 antag 82
CC(C)[C@@H]1O[C@H](CCc2ccccc2)CC2=C1C(=O)OC(C)(C)O2	none (no result: CHRM1 PAM, CHRM1 agonist, M1 antag)
Cc1cc(C)c(OCC(=O)NCC(c2ccco2)N2CCCCC2)c(C)c1 (stereo not given)	none
Cc1ccc(-c2nn(-c3ccccc3)cc2C=C2SC(=S)N(CCS(=O)(=O)O)C2=O)cc1	CHRM1 PAM 28
Cc1ccc(S(=O)(=O)N(C)C[C@@H]2OCCCC[C@H](C)Oc3ccc(NC(=O)Nc4ccc(F)cc4)cc3C(=O)N([C@H](C)CO)C[C@H]2C)cc1	CHO-K1 Ca antag 26
COC(=O)C(CC(=O)c1ccc(Cl)cc1)c1ccc(C)cc1 (stereo not given)	CHRM1 PAM 33
COc1ccc(F)cc1C(=O)C1CCCN(Cc2ccc(Sc3nncn3C)o2)C1 (stereo not given)	none
Cn1c(COc2ccccc2O)[n+](C)c2ccccc21	none
CC(C)CCN1CCN(Cc2nc3ccccc3s2)CC1CCO (stereo not given)	none
Cc1nc(SCc2ccc(Cl)cc2)ncc1C(=O)O	M1 ag parental 21
O=C(O)c1ccc(NS(=O)(=O)c2ccc3c(c2)C(=O)c2ccccc2C3=O)cc1	CHO-K1 Ca antag 25
COc1ccccc1CNc1nc(NCc2ccccc2)nc2ccsc12	CHO-K1 Ca antag 24
COc1ccc(-n2cc(CN(C)CCO)c(-c3cccc(F)c3)n2)cc1	M1 ag parental 18.4
Nc1c2ccccc2nc2ccccc12	none
O=C(COC(=O)c1cc[n+]([O-])cc1)Nc1ccc([N+](=O)[O-])cc1Cl	none
CC(C)C[C@H]1CN([C@@H](CC(C)C)CN2CCCC2CN2C(=S)NC[C@@H]2Cc2ccccc2)C(=S)N1CC1CCCCC1 (stereo not given in full)	none (no result: CHRM1 PAM, CHRM1 agonist, M1 antag)
COc1ccc(NC(=O)CNC(=O)C23CC4CC(CC(C4)C2)C3)c(OC)c1	none
COc1ccc(-c2cc(NC(C)=O)c3ncc(-c4ccccc4)n3c2)cc1OC	CHO-K1 Ca antag 29
CCOc1ccccc1OCCCC(=O)Nc1ccc(Cl)c(S(=O)(=O)N2CCOCC2)c1	none
Cc1ccc(NC(=O)C2CCCN(C3=NS(=O)(=O)c4ccccc43)C2)c(O)c1 (stereo not given)	CHO-K1 Ca antag 26
Cc1cccc(NS(=O)(=O)c2cccc(C(=O)N3CCN(C/C=C/c4ccccc4)CC3)c2)c1	M1 antag 31.8
COC(C[C@H]1O[C@H]1[C@@H](O)COCc1ccccc1)OC	M1 antag 39.2
COc1cccc(-c2cnc(NCc3cc(Cl)ccc3O)n2C)c1	M1 antag 32

Assay outcomes as filed in PubChem BioAssay.
